About 79,000 compounds went through this panel and 15% of them were active in at least one assay; those are over-represented in the sample as a whole. Calls of active or inactive are those of the source. Cut-off read from the data, not from the text of the source: active = growth inhibition above about 70%; inactive = the rest.
Assays:
[1] = NCI Yeast Anticancer Drug Screen. Data for the mec2-1 strain (AID 157); settings: S. cerevisiae mec2-1 strain, active compounds read high
Method in brief: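 Strain: mec2-1 (DNA repair/cell cycle alteration). Compound exposure, then growth measured; inhibition expressed relative to vehicle.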

[2] = NCI Yeast Anticancer Drug Screen. Data for the rad14 strain (AID 159);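 note: 0% = growth of vehicle-treated control cultures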; settings: S. cerevisiae rad14 strain growth inhibition, active compounds read high
Method in brief: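 Readout: yeast growth inhibition, referenced to vehicle-only cultures. Strain bears a defined alteration in DNA damage repair.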

[3] = NCI Yeast Anticancer Drug Screen. Data for the sgs1 mgt1 strain (AID 161);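 note: 0% = growth of cultures given vehicle only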; settings: S. cerevisiae sgs1 mgt1 strain, active compounds read high
Method in brief: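 Inhibition of yeast growth, normalised to vehicle-treated controls, is reported for a strain bearing genetic alterations in DNA damage repair.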

[4] = NCI Yeast Anticancer Drug Screen. Data for the CLN2oe strain (AID 163);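 note: 0% = growth of vehicle-only control cultures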; settings: S. cerevisiae CLN2oe strain, active compounds read high
Method in brief: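 Growth of a genetically modified yeast strain is measured after compound exposure and compared with cultures given vehicle alone.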

[5] = NCI Yeast Anticancer Drug Screen. Data for the cln2 rad14 strain (AID 165);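 note: 0% = growth equal to vehicle treated cultures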; settings: S. cerevisiae cln2 rad14 strain, active compounds read high
Method in brief: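 Compounds are applied to the cln2 rad14 yeast strain, and growth is then compared with that of vehicle-treated cultures to give inhibition.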

[6] = NCI Yeast Anticancer Drug Screen. Data for the bub3 strain (AID 167); settings: S. cerevisiae bub3 mutant strain, active compounds read high
Method in brief: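 Part of a panel of yeast mutants defective in DNA damage repair or cell cycle regulation. Each strain is grown with compound, and inhibition is calculated relative to solvent-treated cultures.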

[7] = NCI Yeast Anticancer Drug Screen. Data for the mlh1 strain (AID 171);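 note: 0% = growth of vehicle-treated control cultures of the same strain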; settings: S. cerevisiae mlh1 strain growth inhibition, active compounds read high
Method in brief: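 Growth of the mutant yeast strain after compound exposure, expressed as inhibition relative to vehicle-only controls.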

[8] = NCI Yeast Anticancer Drug Screen. Data for the mlh1 rad18 strain (AID 175); settings: S. cerevisiae mlh1 rad18 strain growth inhibition, active compounds read high
Method in brief: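 Read-out is yeast growth inhibition, calculated against vehicle-only controls. The compound was applied to a strain engineered with DNA damage repair alterations.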

[9] = NCI Yeast Anticancer Drug Screen. Data for the rad18 strain (AID 177); settings: S. cerevisiae rad18 mutant growth inhibition, active compounds read high
Method in brief: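 Growth of the mutant yeast strain after compound exposure, normalised to vehicle-only cultures.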

[10] = NCI Yeast Anticancer Drug Screen. Data for the wt1 strain (AID 149);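 note: 0% = growth of vehicle-treated wt1 cultures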; settings: S. cerevisiae wt1 strain (SPY 50644) growth inhibition, active compounds read high
Method in brief: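 The wt1 strain was treated with compounds, and growth was compared with vehicle-treated cultures to give inhibition.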

[11] = NCI Yeast Anticancer Drug Screen. Data for the rad50EPP+ strain (AID 151);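 note: 0% = growth of vehicle-treated control cultures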; settings: S. cerevisiae rad50 mutant strain, active compounds read high
Method in brief: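 Compounds were applied to the rad50EPP+ yeast strain, which bears a defined DNA repair alteration, and growth inhibition was determined relative to vehicle-treated cultures.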

[12] = NCI Yeast Anticancer Drug Screen. Data for the mgt1 strain (AID 153); settings: S. cerevisiae mgt1 mutant growth inhibition, active compounds read high
Method in brief: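 Strain: mgt1 yeast, one of a set carrying defined DNA damage repair or cell cycle control alterations. Compound-treated growth compared with vehicle.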

[13] = NCI Yeast Anticancer Drug Screen. Data for the rad50 strain (AID 155);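 note: 0% = growth of vehicle-only cultures of the same strain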; settings: S. cerevisiae rad50 strain growth inhibition, active compounds read high
Method in brief: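 Cells are treated with compound, grown, and their growth is then scored against vehicle-only cultures of the same repair-deficient yeast strain.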

[14] = NCI Yeast Anticancer Drug Screen. Data for the wt2 strain (AID 169);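 note: 0% = growth of vehicle-treated yeast cultures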; settings: S. cerevisiae wt2 strain growth inhibition, active compounds read high
Method in brief: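 This strain belongs to a panel of yeast strains with defined genetic alterations in DNA damage repair or cell cycle control. Compounds are applied, and growth inhibition is measured against vehicle-treated cultures.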

[15] = NCI Yeast Anticancer Drug Screen. Data for the sgs1 strain (AID 173);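 note: 0% = growth of vehicle-only control cultures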; settings: S. cerevisiae sgs1 mutant, active compounds read high
Method in brief: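 Growth of a yeast strain bearing a defined genetic alteration is measured after compound treatment. Inhibition is expressed relative to vehicle-only controls.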

[16] = at 5.0 µM (retest, dose inferred, filed as 0.5)
[17] = at 50.0 µM (retest, dose inferred, filed as 5.0)

Measured: growth inhibition

CCCCCCc1cc(C(=O)OC/C(C)=N/NC(N)=O)c2ccccc2n1
inactive: [1]; at 100.0 µM -7% | [2]; at 1.2 µM 0% | [2]; at 3.7 µM 3% | [2]; at 11.0 µM 3% | [2]; at 33.0 µM 0% | [2]; at 100.0 µM -4% | [3]; [16] -4% | [3]; [17] 47% | [3]; at 50.0 µM 31% | [4]; at 1.2 µM -3% | [4]; at 3.7 µM -11% | [4]; at 11.0 µM -5% | [4]; at 33.0 µM -13% | [4]; at 100.0 µM -10% | [5]; [16] -1% | [5]; [17] 21% | [5]; at 50.0 µM -12.3% | [6]; at 1.2 µM 0% | [6]; at 3.7 µM -4% | [6]; [16] -2% | [6]; at 11.0 µM -2% | [6]; at 33.0 µM 3% | [6]; at 50.0 µM 68.5% | [6]; at 100.0 µM 5% | [7]; at 1.2 µM -3% | [7]; at 3.7 µM -4% | [7]; at 11.0 µM -4% | [7]; at 33.0 µM -5% | [7]; at 100.0 µM -5% | [8]; [16] -4% | [8]; [17] 50% | [8]; at 50.0 µM 61.4% | [9]; at 1.2 µM -1% | [9]; at 3.7 µM -2% | [9]; at 11.0 µM -4% | [9]; at 33.0 µM -7% | [9]; at 100.0 µM -7%
active: [6]; [17] 77%

CCC(=O)OCCn1c2nc(=O)[nH]c(=O)c-2nc2cc(C)c(C)cc21
active: [11]; at 33.0 µM 73% | [11]; at 100.0 µM 88% | [12]; at 33.0 µM 75% | [12]; at 100.0 µM 88% | [3]; [17] 91% | [14]; at 33.0 µM 85% | [14]; at 100.0 µM 93% | [15]; at 33.0 µM 83% | [15]; at 100.0 µM 94%
inactive: [10]; at 1.2 µM 8% | [10]; at 3.7 µM -4% | [10]; at 11.0 µM 4% | [10]; at 33.0 µM 7% | [10]; at 100.0 µM 11% | [11]; at 1.2 µM -1% | [11]; at 3.7 µM -13% | [11]; at 11.0 µM 24% | [12]; at 1.2 µM -1% | [12]; at 3.7 µM -8% | [12]; at 11.0 µM 3% | [13]; at 1.2 µM -57% | [13]; at 3.7 µM -17% | [13]; [16] 3% | [13]; at 11.0 µM -9% | [13]; at 33.0 µM 15% | [13]; [17] 10% | [13]; at 50.0 µM 33.3% | [13]; at 100.0 µM 44% | [1]; at 1.2 µM -2% | [1]; at 3.7 µM -3% | [1]; [16] 3% | [1]; at 11.0 µM -2% | [1]; at 33.0 µM -4% | [1]; [17] 14% | [1]; at 50.0 µM 42.9% | [1]; at 100.0 µM -1% | [2]; at 1.2 µM 3% | [2]; at 3.7 µM 0% | [2]; at 11.0 µM 23% | [2]; at 33.0 µM 14% | [2]; at 100.0 µM -3% | [3]; [16] 2% | [3]; at 50.0 µM 57.5% | [4]; at 1.2 µM -7% | [4]; at 3.7 µM -5% | [4]; at 11.0 µM -3% | [4]; at 33.0 µM -5% | [4]; at 100.0 µM -2% | [5]; [16] -1% | [5]; [17] 3% | [5]; at 50.0 µM 19.9% | [6]; at 1.2 µM -7% | [6]; at 3.7 µM -4% | [6]; [16] -2% | [6]; at 11.0 µM -5% | [6]; at 33.0 µM 5% | [6]; [17] 10% | [6]; at 50.0 µM 3.15% | [6]; at 100.0 µM 35% | [14]; at 1.2 µM -8% | [14]; at 3.7 µM -1% | [14]; at 11.0 µM 20% | [15]; at 1.2 µM -15% | [15]; at 3.7 µM -7% | [15]; at 11.0 µM 21% | [8]; [16] 5% | [8]; [17] 29% | [8]; at 50.0 µM 21.1% | [9]; at 1.2 µM -3% | [9]; at 3.7 µM -1% | [9]; at 11.0 µM -1% | [9]; at 33.0 µM 7% | [9]; at 100.0 µM 11%

NC(=NCc1ccccc1)N/N=C\c1ccnc2ccccc12
inactive: [10]; at 1.2 µM -1% | [10]; at 3.7 µM -1% | [10]; at 11.0 µM -2% | [10]; at 33.0 µM 0% | [10]; at 100.0 µM 2% | [11]; at 1.2 µM -2% | [11]; at 3.7 µM 0% | [11]; at 11.0 µM 1% | [11]; at 33.0 µM 1% | [11]; at 100.0 µM 4% | [12]; at 1.2 µM -4% | [12]; at 3.7 µM -3% | [12]; at 11.0 µM 0% | [12]; at 33.0 µM 3% | [13]; at 1.2 µM 1% | [13]; at 3.7 µM 2% | [13]; [16] -2% | [13]; at 11.0 µM 4% | [13]; at 33.0 µM 7% | [13]; [17] 46% | [13]; at 50.0 µM 36% | [13]; at 100.0 µM 39% | [1]; at 1.2 µM -1% | [1]; at 3.7 µM 0% | [1]; [16] 2% | [1]; at 11.0 µM -1% | [1]; at 33.0 µM 7% | [1]; [17] 56% | [1]; at 50.0 µM 48.8% | [1]; at 100.0 µM 27% | [2]; at 1.2 µM 0% | [2]; at 3.7 µM 3% | [2]; at 11.0 µM 12% | [2]; at 33.0 µM 36% | [2]; at 100.0 µM 61% | [3]; [16] -6% | [3]; at 50.0 µM 66.3% | [4]; at 1.2 µM -6% | [4]; at 3.7 µM -6% | [4]; at 11.0 µM 1% | [4]; at 33.0 µM 22% | [5]; [16] 9% | [5]; [17] 62% | [5]; at 50.0 µM 21.1% | [6]; at 1.2 µM 0% | [6]; at 3.7 µM 0% | [6]; [16] -5% | [6]; at 11.0 µM 1% | [6]; at 33.0 µM 13% | [6]; [17] 60% | [6]; at 50.0 µM 22.4% | [6]; at 100.0 µM 56% | [14]; at 1.2 µM -2% | [14]; at 3.7 µM -3% | [14]; at 11.0 µM -1% | [14]; at 33.0 µM -1% | [14]; at 100.0 µM 38% | [7]; at 1.2 µM -2% | [7]; at 3.7 µM -1% | [7]; at 11.0 µM 2% | [7]; at 33.0 µM 10% | [7]; at 100.0 µM 52% | [15]; at 1.2 µM -1% | [15]; at 3.7 µM 0% | [15]; at 11.0 µM 1% | [15]; at 33.0 µM 13% | [15]; at 100.0 µM 61% | [8]; [16] 3% | [8]; [17] -21% | [8]; at 50.0 µM 44.4% | [9]; at 1.2 µM -2% | [9]; at 3.7 µM -3% | [9]; at 11.0 µM 0% | [9]; at 33.0 µM 5% | [9]; at 100.0 µM 28%
active: [12]; at 100.0 µM 76% | [3]; [17] 75% | [4]; at 100.0 µM 70%

From PubChem BioAssay (NCI)
